Source: PubChem BioAssay
Most compounds without a hit are left out; they make up all but 3.4% or so of the library.
FBW7 activator – FBW7 E3 ligase activators, primary screen, biochemical, AlphaScreen, human | 650,000 compounds, 0.13% hits | normalized activity (activation), % at 26.1 µM | AlphaScreen FBW7–phospho-cyclin E peptide binding, activator screen | F-box/WD repeat-containing protein 7 (Homo sapiens), Q969H0; in the data active means normalized activity above about 1.9%;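 further: purified mutant Fbw7 with reduced substrate affinity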
MITF inh – MITF inhibitors, primary screen, biochemical, AlphaScreen, human; Microphthalmia-associated transcription factor (Homo sapiens), O75030; AlphaScreen MITF homodimerization, bead proximity signal; inhibition, % at 2.6 µM; 650,000 compounds, 0.91% hits; AID 1259374, 2018; in the data active means inhibition above about 50%
TEAD-YAP block – TEAD-YAP interaction inhibition, primary screen, TEAD-YAP interaction inhibitor project, luminescence, HEK-TIYL cells | TEAD-Gal4/YAP UAS-luciferase luminescence | inhibition, % at 9.12 µM | 640,000 compounds, 1.4% hits; in the data active means inhibition above about 32%
GPR151 activ – activators of human GPR151, primary screen, cell-based, PathHunter beta-arrestin, luminescence; AID 1508602, 2020; activation, % at 11.2 µM; G-protein coupled receptor 151 (Homo sapiens), Q8TDV0; PathHunter beta-arrestin GPR151 cells; 650,000 compounds, 1% hits; in the data active means activation above about 4.9%
Target sequence (Q8TDV0 whole entry, looked up): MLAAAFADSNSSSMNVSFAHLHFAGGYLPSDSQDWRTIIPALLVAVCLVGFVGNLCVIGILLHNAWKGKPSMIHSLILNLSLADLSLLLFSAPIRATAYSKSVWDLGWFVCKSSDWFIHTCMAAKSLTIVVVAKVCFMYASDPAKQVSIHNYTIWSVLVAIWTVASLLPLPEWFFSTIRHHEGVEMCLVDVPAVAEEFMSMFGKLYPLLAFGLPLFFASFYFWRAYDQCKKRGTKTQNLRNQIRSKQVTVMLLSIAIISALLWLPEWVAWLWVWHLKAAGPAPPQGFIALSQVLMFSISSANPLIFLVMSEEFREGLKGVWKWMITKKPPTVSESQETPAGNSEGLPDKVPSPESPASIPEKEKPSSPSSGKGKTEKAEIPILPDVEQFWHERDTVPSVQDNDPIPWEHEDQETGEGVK
MITF confirm – MITF inhibitors, retest of hits, confirmation, biochemical, AlphaScreen, triplicate; 4,700 compounds, 16% hits; AlphaScreen MITF homodimerization, biotin/His-MITF beads; inhibition, % at 2.6 µM; shares compounds with MITF inh;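 active means inhibition above a cutoff derived from the DMSO control wells, cut at about 28% in these data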;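 further: inhibitors lower the bead chemiluminescence by keeping MITF from dimerizing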
AS interf DR – AlphaScreen optical interference compounds, dose response, counter-screen, biochemical, HTS; AlphaScreen optical interference counterscreen, cell-free; IC50, µM; shares compounds with MITF inh; 480 compounds, 6% hits; call rule not given here
AS interf ctr – AlphaScreen optical interference compounds, counter-screen for MITF inhibitor project, biochemical, triplicate; inhibition, % at 2.6 µM; LysRS AlphaScreen counterscreen, signal interference; 4,700 compounds, 7.6% hits; shares compounds with MITF inh;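 active means inhibition above a cutoff derived from the DMSO control wells, cut at about 30% in these data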
Each line names hits and unclear results; the compound was inactive in the other large screens (follow-up assays come after a bar, where shown).

c1ccc(COc2ccc(OCCCN3CCNCC3)cc2)cc1	MITF inh 62, TEAD-YAP block 58 | MITF confirm inactive | AS interf ctr inactive
CC(C)(C)c1ccc(C(=O)Nc2ccc(C(=O)Nc3cccc4ccccc34)cc2)cc1	none
OCC1CCCN1c1nc(NCc2cccnc2)c2ncn(Cc3ccc(C(F)(F)F)cc3)c2n1 (centres undefined)	none
O=C1N=C(N2CCCC(CO)C2)S/C1=C/c1cccc2ccccc12 (centres undefined)	TEAD-YAP block 61
CCOc1ccccc1N(CC)S(=O)(=O)c1cccc2nsnc12	none
COc1ccc(S(=O)(=O)NNC(=O)c2ccc(C)cc2)cc1	none
COC(=O)c1cc(S(=O)(=O)NCc2ccccc2OC)c[nH]1	MITF inh 75 | MITF confirm inactive | AS interf ctr inactive
Cc1ccc(-c2cc(C(=O)NCc3ccc4c(c3)OCO4)[nH]n2)cc1	none
COc1cccc(C(=O)N2N=C(c3cccnc3)CC2(O)C(F)(F)F)c1 (centres undefined)	none
COc1ccc(S(=O)(=O)CCC(=O)N2CCN(c3cccc(C)c3C)CC2)cc1	MITF inh 63 | MITF confirm inactive | AS interf ctr inactive
Cc1ccc2nc(NC(=S)NC(=O)c3ccc(S(=O)(=O)N4CCCC4)cc3)sc2c1	none
Cc1ccc(NS(=O)(=O)c2cccc(C(=O)NNC(=O)NC3CCCCC3)c2)c(C)c1	MITF inh 71 | MITF confirm inactive | AS interf ctr inactive
Cc1cc(Cl)ccc1N(CC(=O)NCC1CCCO1)S(=O)(=O)c1ccccc1 (centres undefined)	MITF inh 72.6 | MITF confirm inactive | AS interf ctr inactive
COc1cc(/C=C2\SC(=S)N(Cc3ccco3)C2=O)ccc1OCC(=O)O	none
CCCCOC(=O)c1ccc(-n2c(=O)c(C#N)cc3c(=O)n4ccccc4nc32)cc1	none
Oc1ccc(CCNc2cc(-c3cccs3)ncn2)cc1	MITF inh 59 | MITF confirm 44 | AS interf DR inactive | AS interf ctr inactive
COCCNC(=O)c1ccc2c(c1)CC(c1nc3ccc(-c4ccnc(N)n4)cc3[nH]1)CO2 (centres undefined)	none
Cc1ccc2c(c1)N(CC(=O)NCCC(C)C)C(=O)CO2	none
COc1ccc(C(=O)CCN(C)C)c(F)c1	none
COC(=O)CSCC(=O)Nc1cc(C)ccc1C	none
O=C(c1ccco1)N1CCN(Cc2ccccc2C(F)(F)F)CC1	MITF inh 66.0 | MITF confirm inactive | AS interf ctr inactive
O=C(Nc1ccc([N+](=O)[O-])cc1[N+](=O)[O-])c1ccccc1	none
Cc1c(C(=O)Nc2ccccc2Cl)sc2ncnc(N3CCN(c4ccccn4)CC3)c12	none
O=[N+]([O-])c1ccc(CN2CCN(C/C=C/c3ccccc3)CC2)o1	MITF inh 65.1 | MITF confirm inactive | AS interf ctr inactive
CS(=O)(=O)Nc1ccc(C(=O)NCc2ccc(Cl)cc2)cc1	none
CC(C)n1c(N2CCN(c3ccccn3)CC2)nc2c(NCCCN3CCCC3=O)ncnc21	none
COc1cccc(CN2CCN(Cc3cccc(OC)c3OC)CC2)c1OC	MITF inh 74 | MITF confirm inactive | AS interf ctr inactive
CCOC(=O)c1c(-c2ccco2)csc1NC(=O)CN1CCN(C)CC1	none
O=C(Nc1nnc(-c2ccccn2)o1)C1CCCCC1	none
O=C(CCCC(=O)c1ccccc1)NCCc1cccc(F)c1	none
CC1CC(C)CN(C(=O)C(C)N(C)CC(=O)Nc2ccc(Cl)cc2)C1 (centres undefined)	MITF inh 50.9 | MITF confirm inactive | AS interf ctr inactive
C=CCn1c(SCC2OCCO2)nc2cc(C(=O)NCc3ccco3)ccc2c1=O	MITF inh 67.0 | MITF confirm inactive | AS interf ctr inactive
CC(=O)Nc1ccc(C(=O)NC(CC(=O)O)c2cccc([N+](=O)[O-])c2)cc1 (centres undefined)	MITF inh 60.3 | MITF confirm inactive | AS interf ctr inactive
O=[N+]([O-])c1ccc(N2CCN(Cc3ccncc3)CC2)cc1	MITF inh 61 | MITF confirm inactive | AS interf ctr inactive
COc1ccc(C(=O)NCCN2CCOCC2)c(OC)c1	MITF inh 53.5 | MITF confirm inactive | AS interf ctr inactive
N#CCCn1cc(CNCc2ccccc2)c(-c2ccccc2)n1	MITF inh 54 | MITF confirm inactive | AS interf ctr inactive
CCC1S/C(=N\N=C\c2cc(OC)ccc2O)NC1=O (centres undefined)	none
Cn1c(-c2ccc(F)cc2)cnc1NCc1ccccc1	MITF inh 59.4 | MITF confirm inactive | AS interf ctr inactive
CCOc1ccc(/C=C/C(=O)Nc2ccccc2C(N)=O)cc1	none
CCCCNC(=O)CSc1nnc(-c2ccco2)o1	none
CC(C)NC(=O)c1ccc2c(=O)n(CCC3=CCCCC3)c(=S)[nH]c2c1	MITF inh 83.9 | MITF confirm inactive | AS interf ctr inactive
O=C(O)/C(S)=C\c1ccccc1Cl	none
CCN1CCN(CCOc2cccc(C(F)(F)F)c2)CC1	MITF inh 61 | MITF confirm inactive | AS interf ctr inactive
O=C(COc1ccc(Br)cc1)Nc1ccc2oc(=O)ccc2c1	none
CC(=O)c1ccc(N2CCN(S(=O)(=O)c3ccc(C)cc3)C(C)C2)c(F)c1 (centres undefined)	none
CCCN1CCN(CC(=O)NC(C)c2cccc(Cl)c2)CC1 (centres undefined)	MITF inh 92 | MITF confirm inactive | AS interf ctr inactive
CCCNc1nc(Nc2ccc3ncccc3c2)nc2c1ncn2C(C)C	none
COc1ccccc1OCCN1CCN(C)CC1	MITF inh 72.6 | MITF confirm inactive | AS interf ctr inactive
CNc1oc(-c2ccco2)nc1S(=O)(=O)c1ccc(Br)cc1	MITF inh 74 | MITF confirm inactive | AS interf ctr inactive
O=[N+]([O-])c1nn(-c2ccc(Cl)cc2)n(O)c1=Nc1ccc(Cl)cc1	none
CCCCOc1ccc(C(=O)Nc2nc(-c3ccc(OC)c(C)c3)cs2)cc1	MITF inh 64 | MITF confirm inactive | AS interf ctr inactive
